For assay [1], the target named is N-terminal Xaa-Pro-Lys N-methyltransferase 1 (Homo sapiens) (UniProt Q9BV86). The assay is described as follows: qHTS Assay for Inhibitors of N-terminal methyltransferase 1 (NTMT1): LOPAC validation of the NTMT1 SAHH-coupled ThioGlo3 Assay (AID 1347143).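 Note: SAH from peptide methylation measured as thiol fluorescence via SAHH coupling and ThioGlo3; nearly all actives have a fitted effect of over 70% in size.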 An outline of the steps: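 Recombinant human NTMT1 (125nM) was pre-incubated 1 min at room temperature with compounds over a concentration range, then a mix of 100uM SAM, 10uM SAHH and 15uM ThioGlo3 (concentrations in added reagent) was added. ThioGlo3 fluorescence (ex 340/em 450nm) after 30 min was normalized to the initial reading.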

Assay [2] can be described thus: qHTS of pediatric cancer cell lines to identify multiple opportunities for drug repurposing: Confirmatory screen for RD cells (AID 1347124).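 Note: cells exposed to compound for 48 h before viability readout; nearly all actives have a fitted effect of over 65% in size.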 An outline of the steps:
(§1)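 Viability after 48 h compound treatment at 37C, 500-1,000 cells/well, read as ATP luminescence with CellTiter-Glo. Primary screens used 11-point (MIPE, 0.78 nM-46 µM) or 8-point (NPC, 0.59 nM-46 µM) final concentrations; follow-up screens used 11-point dilutions.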

The nature of assay [3]: qHTS of pediatric cancer cell lines to identify multiple opportunities for drug repurposing: Confirmatory screen for Saos-2 cells (AID 1347127). Note: nearly all actives have a fitted effect of over 60% in size. The conditions noted are these: Saos-2 osteosarcoma cell viability. An outline of the steps: as §1
Assay [4] is described as follows: qHTS of pediatric cancer cell lines to identify multiple opportunities for drug repurposing: Confirmatory screen for SK-N-SH cells (AID 1347129).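 Note: cells exposed to compound for 48 h before viability read; nearly all actives have a fitted effect of over 60% in size.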 An outline of the steps: as §1
Assay [5] in a line: qHTS of pediatric cancer cell lines to identify multiple opportunities for drug repurposing: Confirmatory screen for U-2 OS cells (AID 1347122). Note: nearly all actives have a fitted effect of over 65% in size. An outline of the steps: as §1
For orientation: In qHTS, concentration-response curves come from the screen itself.

Assay [6] can be described thus: qHTS of pediatric cancer cell lines to identify multiple opportunities for drug repurposing: Confirmatory screen for Rh41 cells (AID 1347123).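 Note: 48 h compound exposure; nearly all actives have a fitted effect of over 60% in size.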 An outline of the steps: as §1
Assay [7] can be described thus: qHTS of pediatric cancer cell lines to identify multiple opportunities for drug repurposing: Confirmatory screen for OHS-50 cells (AID 1347128).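 Note: compound exposure lasted 48 h at 37 degrees C; nearly all actives have a fitted effect of over 55% in size.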 An outline of the steps: as §1
Assay [8] is described as follows: qHTS of pediatric cancer cell lines to identify multiple opportunities for drug repurposing: Confirmatory screen for Rh18 cells (AID 1347125). Note: nearly all actives have a fitted effect of over 55% in size. An outline of the steps:
as §1

Assay [9] is described as follows: qHTS of pediatric cancer cell lines to identify multiple opportunities for drug repurposing: Confirmatory screen for Rh30 cells (AID 1347126). Note: nearly all actives have a fitted effect of over 55% in size. An outline of the steps:
as §1

Records with an inconclusive call do not appear. The source made the active and inactive calls. Calls come from the whole dose curve; as a rule, active = well fitted curve in the direction sought with a large enough effect; inconclusive = small, poorly fitted or top-dose-only effect, or another doubt; inactive = no such curve, though single readings can be large; an effect the other way counts as inactive or inconclusive.
Potency is the fitted concentration of half-maximal effect.

N-terminal Xaa-Pro-Lys N-methyltransferase 1 (Homo sapiens), sequence (Q9BV86 whole entry, looked up): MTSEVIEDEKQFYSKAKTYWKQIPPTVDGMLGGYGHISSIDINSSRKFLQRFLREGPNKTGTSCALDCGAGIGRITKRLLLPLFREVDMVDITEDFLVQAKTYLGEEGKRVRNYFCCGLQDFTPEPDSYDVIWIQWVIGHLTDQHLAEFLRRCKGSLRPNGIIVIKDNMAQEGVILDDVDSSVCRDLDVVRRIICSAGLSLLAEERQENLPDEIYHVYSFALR

As for `c1ccc(-c2ccccn2)nc1`, the Potency result in assay [1] was “inactive”.
With `O=C(CCSCc1ccco1)NNC(=O)N1Cc2ccccc2Oc2ccc(Cl)cc21`, the Potency result in assay [1] was “inactive”.
Regarding `O=C(/C=C/c1ccc(O)cc1)c1ccc(O)cc1O`, the Potency in assay [1] was 44.7 µM (active).
`CO[C@H]1O[C@@H]2O[C@]3(C)CC[C@@H]4[C@@H](C)CC[C@H]([C@H]1C)[C@]24OO3`: in assay [1], the Potency result was “inactive”.
On the same count and under the same terms, for `CNC(=O)[C@H]1O[C@@H](n2cnc3c(NCc4cccc(I)c4)ncnc32)[C@H](O)C1O` (stereo partly specified) the value was “inactive”.
`NCCCCCCCCCCN`: the Potency result in [1] was “inactive”.
Same read-out and setting: the value for `CN[C@H](CC(C)C)C(=O)N[C@H]1C(=O)N[C@@H](CC(N)=O)C(=O)N[C@H]2C(=O)N[C@H]3C(=O)N[C@H](C(=O)N[C@H](C(=O)O)c4cc(O)cc(O)c4-c4cc3ccc4O)[C@H](O)c3ccc(c(Cl)c3)Oc3cc2cc(c3O[C@@H]2O[C@H](CO)[C@@H](O)[C@H](O)[C@H]2O[C@H]2C[C@](C)(N)[C@H](O)[C@H](C)O2)Oc2ccc(cc2Cl)[C@H]1O` was “inactive”; that for `CNCC[C@H](Oc1ccc(C(F)(F)F)cc1)c1ccccc1` was “inactive”; that for `CCCN(CC1CC1)c1nc(C)nc(Nc2c(Cl)cc(Cl)cc2Cl)c1Cl` was “inactive”.
The same measure, in the same setting: for `CC(C)Cc1ccc([C@H](C)C(=O)O)cc1` the value was “inactive”.
Take `[O-][n+]1ccccc1SSc1cccc[n+]1[O-]`: the Potency result in [2] is “inactive”. Further, the figures for the Potency in assay [3] and in assay [4] were 1.82 µM (active) and 3.23 µM (active), respectively.
On to `CCCSc1ccc2nc(NC(=O)OC)[nH]c2c1`, for which the Potency is 1 µM (active) in assay [5]; 1.12 µM (active) in assay [6]; 2.51 µM (active) in assay [2]; 1.58 µM (active) in [3]; 2.51 µM (active) in assay [7]; 6.31 µM (active) in [4].
Take `CNC(=O)[C@H]1O[C@@H](n2cnc3c(NCc4ccc(N)cc4)ncnc32)[C@H](O)C1O` (stereo partly specified): the Potency entry in assay [1] is “inactive”.
Turning to `COC(=O)c1nc(Cl)c(Cl)nc1N`, the Potency in [5] is 2.61 µM (active); in assay [6], 1.31 µM (active); in assay [2] it was 2.61 µM (active); in assay [8], 20.8 µM (active); in assay [9] it was 16.5 µM (active); in [3], 2.61 µM (active). The Potency in assay [7] is 18.5 µM (active); in assay [4] it was 4.69 µM (active).
Regarding `Nc1ccc([N+](=O)[O-])cc1O`, the Potency entry in [5], in [6], in assay [8], in assay [9], in [7] and in assay [4] was “inactive” throughout.
Consider `CN=c1nc(-c2ccccc2)n(-c2ccccc2)s1`, for which the Potency in assay [1] was 0.316 µM (active).
Consider `COc1cccc2c1C(=O)c1c(O)c3c(c(O)c1C2=O)C[C@@](O)(C(=O)CO)C[C@@H]3O[C@H]1C[C@H](N)[C@H](O[C@@H]2CCCCO2)[C@H](C)O1`, for which the Potency is 2.93 µM (active) in assay [6], 5.85 µM (active) in assay [9] and 2.35 µM (active) in assay [4].
`Oc1c(Br)cc(Br)c2cccnc12`: the Potency in assay [5] is 14.7 µM (active). The Potency entry in assay [8] and in assay [7] was “inactive” throughout.
Turning to `CC12C(=O)OC(=O)C1(C)C1CCC2O1` (stereo unspecified), the Potency entry in [1] is “inactive”.
Turning to `CN1C2CC(OC(=O)[C@H](CO)c3ccccc3)CC1C1OC12` (stereo partly specified), the Potency entry in [1] was “inactive”.
The same measure, in the same setting: for `CC[C@H]1OC(=O)[C@H](C)[C@@H](O[C@H]2C[C@@](C)(OC)[C@@H](O)[C@H](C)O2)[C@H](C)[C@@H](O[C@@H]2O[C@H](C)C[C@H](NC)[C@H]2O)[C@](C)(O)C[C@@H](C)CN(C)[C@H](C)[C@@H](O)[C@]1(C)O` the value was “inactive”.
In the case of `OCC1O[C@H]([S-])C(O)[C@@H](O)[C@@H]1O.[Au+]` (stereo partly specified), the Potency entry in [1] was “inactive”.
As to `Cn1ncc(S(=O)(=O)Cc2ccccc2)c(Br)c1=O`, the Potency in assay [1] was 44.7 µM (active).
Same read-out and setting: for `Cc1cc2c(cc1Cl)N(C(=O)Nc1ccc(Oc3cccnc3C)nc1)CC2` the value was 8.91 µM (active); for `c1cnc2c(c1)ccc1cccnc12`, “inactive”.
As to `O=C(O)CCCC[C@@H]1CCSS1`, the Potency result in assay [1] was “inactive”.
`COC(=O)Nc1nc2ccc(C(=O)C3CC3)cc2[nH]1`: the Potency was 2.33 µM (active) in [2], 1.31 µM (active) in assay [3] and 1.31 µM (active) in assay [7]. In addition, the Potency result in assay [8] and in [9] was “inactive” each time.
Take `O=c1cc(-c2ccccc2)oc2c(O)c(O)ccc12`: the Potency in assay [1] was 56.2 µM (active).
The same measure, in the same setting: the value for `CC(C)(C)NCC(O)COc1nsnc1N1CCOCC1` (stereo unspecified) was “inactive”.
With `N=C1N=C(N)c2cc3ccccc3cc21`, the Potency in assay [6] is 30.2 µM (active); in [9] it was 47.9 µM (active); in assay [7], 42.7 µM (active); in assay [4], 38.2 µM (active). Further, the Potency result in assay [2] was “inactive”.
Turning to `CN(C)c1ccc(C(=C2C=CC(=[N+](C)C)C=C2)c2ccccc2)cc1`, the Potency in [6] is 0.414 µM (active); in assay [2], 1.31 µM (active); in assay [8], 1.04 µM (active); in [9], 0.104 µM (active); in [3], 0.522 µM (active); in assay [7], 2.61 µM (active). The Potency in assay [4] is 1.32 µM (active).
With `CN(C)CCC(c1ccc(Cl)cc1)c1ccccn1` (stereo unspecified), the Potency result in assay [1] was “inactive”.
As for `OC[C@H]1O[C@@H](n2cnc3c(NC4CCCC4)ncnc32)[C@H](O)C1O` (stereo partly specified), the Potency entry in assay [1] is “inactive”.
On the same count and under the same terms, the value for `NS(=O)(=O)C#Cc1ccccc1` was “inactive”.

The values above are taken from PubChem BioAssay (NCATS).
